# Screening results as filed in PubChem.
# M1 antag: human CHRM1 antagonism; AID 588852; CHO-K1 hM1, Fluo-8 calcium fluorescence, ACh EC80 antagonist; hit rate 1.3% among 360,000; inhibition, % at 3 µM;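 active = percent inhibition above its own plate's cutoff, namely the mean of that plate's compound wells plus 3 SD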;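 also: peak over basal fluorescence ratio during 140 s after agonist addition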
# Target sequence (P11229 whole entry, looked up): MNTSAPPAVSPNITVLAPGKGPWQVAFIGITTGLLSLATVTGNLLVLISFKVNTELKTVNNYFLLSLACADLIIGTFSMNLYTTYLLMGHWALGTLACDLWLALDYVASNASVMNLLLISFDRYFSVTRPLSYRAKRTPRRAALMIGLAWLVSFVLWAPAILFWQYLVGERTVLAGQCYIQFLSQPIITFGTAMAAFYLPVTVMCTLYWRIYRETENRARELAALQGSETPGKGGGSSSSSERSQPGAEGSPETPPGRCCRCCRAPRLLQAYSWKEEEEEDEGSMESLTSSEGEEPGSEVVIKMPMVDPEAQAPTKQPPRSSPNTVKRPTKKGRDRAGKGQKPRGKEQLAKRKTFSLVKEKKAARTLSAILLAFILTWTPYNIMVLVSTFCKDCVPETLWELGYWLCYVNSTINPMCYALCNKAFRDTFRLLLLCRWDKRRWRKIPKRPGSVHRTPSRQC
# CHO-K1 Ca ag: nonselective activator or artifact in parental CHO-K1 cells; Fluo-8 calcium fluorescence; scaled to maximal ATP response, vehicle zero; activation, % at 3 µM; hit rate 0.48% among 360,000; AID 602248; in the data active = activation above about 15%;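 also: untransfected CHO-K1 host cells lacking M1 receptor as counterscreen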
# CHO-K1 Ca PAM: counter-screen for M1 PAMs: effect in parental CHO-K1 cells. hit rate 0.02% among 360,000. activation, % at 3 µM. ATP EC20, Fluo-8 calcium fluorescence; 0% at ATP EC20, 100% at ATP max;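 active = activation above the run cutoff, the mean activation of all test compounds plus 3 SD, cut at about 40% in these data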;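 also: peak over basal fluorescence ratio in a 140 s read after ATP addition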
# CHRM1 PAM: potentiates human M1 receptor response to acetylcholine; P11229; CHO-K1 hM1, Fluo-8 calcium fluorescence, ACh EC20; 0% = ACh EC20, 100% = maximal ACh; activation, % at 3 µM; hit rate 0.088% among 360,000; in the data active = activation above about 19%, passing the limit was not always enough
# CHRM1 agonist: human M1 muscarinic receptor agonism | hit rate 0.33% among 360,000 | activation, % at 3 µM | AID 588814 | P11229 | CHO-K1 hM1, Fluo-8 calcium fluorescence, agonist mode; 0% DMSO, 100% acetylcholine EC100;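 active = activation above the run's mean compound activation plus 3 SD, cut at about 16% in these data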;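 also: peak over basal fluorescence ratio within a 140 s kinetic read after compound addition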
# CHO-K1 Ca antag: M1 antagonist counterscreen hit in parental CHO-K1 cells | inhibition, % at 3 µM | ATP-induced calcium, Fluo-8 fluorescence | hit rate 0.6% among 360,000;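 active = inhibition above a per-plate cutoff, the plate's mean sample inhibition plus 3 SD, cut at about 24% in these data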
# Hits are given with their value; 0 = inactive. Compounds with a hit are over-represented: about 2.3% of the library has one in this group of screens.
SMILES,M1 antag,CHO-K1 Ca ag,CHO-K1 Ca PAM,CHRM1 PAM,CHRM1 agonist,CHO-K1 Ca antag
COC(=O)NNC(=S)NCc1ccccc1,0,0,0,0,0,0
Clc1ccc(C2[C@H]3CN(CC4CCCCC4)[C@H](c4ccccc4)C34CC2(c2ccccc2)C4)cn1 (some centres not stated),0,0,0,0,0,0
COc1ccc(OCc2cc(C(=O)NCCN3CCCc4ccccc43)no2)c(Cl)c1,52.8,0,0,0,0,0
Cc1nc(S/C(=C/c2ccc(-c3cc(Cl)ccc3C)o2)C(=O)O)n[nH]1,0,0,0,0,0,0
Cc1cc2nc(C)n(CCCNC(=O)Nc3ccc(C#N)cc3)c2cc1C,57.2,0,0,0,0,0
COc1ccc(OC)c(C(=O)c2coc3ccc(O)c(CN(C)C)c23)c1,0,0,0,0,0,0
CCOC(=O)C1(CCOc2ccccc2)CCN(Cc2cccc(OC)c2OC)CC1,41.7,0,0,0,0,0
Cc1nc(N)[nH]c(=O)c1CCCNc1ccc([N+](=O)[O-])cc1,0,0,0,0,0,0
CCOc1cccc(CN2CCC(Oc3ccc(C(=O)N4CCCC4)cc3)CC2)c1,49,0,0,0,0,0
Cc1ccc2cc3c(=O)n(C)cc(C=O)c3nc2c1,0,0,0,0,0,0
CCOc1ccc2nc(N(CCN(CC)CC)C(=O)c3ccc([N+](=O)[O-])cc3)sc2c1,44,0,0,0,0,0
COc1ccc(C(=O)OCC(=O)c2ccc[nH]2)c(OC)c1,0,0,0,0,0,0
O=c1oc2cc(O)ccc2cc1S(=O)(=O)c1ccccc1,0,0,0,0,0,0
Cc1c(P(=S)(c2ccccc2)c2ccccc2)[n+]2ccccc2n1C/C=C/c1ccccc1,56,0,0,0,0,0
CCN1C(=O)c2cccc3c(N)ccc(c23)C1=O,48,72,0,0,192,0
FC(F)(F)c1cccc(-c2nc3nc(Cl)c(Cl)nc3[nH]2)c1,0,18,0,0,0,0
O=C(OCCN1CCCC1)C1(c2ccccc2)CCCC1,99,0,0,0,0,0
CCCOc1ccc(F)cc1-c1cc(C(=O)NCc2cccs2)[nH]n1,0,0,0,0,0,0
COc1cccc(C2CCCN2Cc2nc(-c3cnccn3)no2)c1 (configuration not stated),0,0,0,0,0,0
O=C(C1CCN(c2ncnc3c2nc2n3CCCCC2)CC1)N1CCN(c2ccc(F)cc2)CC1,0,0,0,0,30.1,0
CCOc1ccc(CCNC(=O)COC(=O)c2cccc(S(=O)(=O)N(C)C)c2)cc1OCC,0,0,0,0,0,44.4
COc1ccc(C2CC(c3cccs3)=NN2C(=O)CSc2nnnn2C)cc1OC (configuration not stated),0,15,0,0,0,0
CN(C)C(CNC(C(=O)Nc1ccc(F)cc1)c1ccccc1)c1ccccc1 (configuration not stated),84,0,0,0,0,0
Cc1cc(NS(=O)(=O)c2c(C(=O)N3CCOCC3)c(C)n(C)c2C)ccc1Br,0,0,0,0,0,0
Cc1ccccc1NS(=O)(=O)c1ccc(C(=O)N2CCN(c3ccccn3)CC2)cc1,0,0,0,0,0,0
COC(=O)C1=C(C)NC(C)=C(C(=O)OC)C1c1ccccc1OCc1c(C)no[n+]1[O-],0,0,0,22.1,0,0
